Most compounds without a hit are left out; they make up all but 2.5% or so of the library.
MEKK2mut PB1 HTS = signal of MEK5 binding to mutant human MEKK2 PB1 domain; bead flow cytometry, Alexa488-MEK5 binding to MEKK2 mutant; percent response, % at 10 µM; hit rate 0.35% among 290,000; AID 1530; in the data active = percent response above about 24%, passing the limit was not always enough
MEKK2wt PB1 HTS = raises or lowers MEK5 binding to wildtype human MEKK2 PB1 domain; Q9Y2U5; bead flow cytometry, Alexa488-MEK5 binding to MEKK2 WT; actives lie on both sides; binding response (% of control), % at 10 µM; hit rate 1.1% among 290,000; in the data active = binding response below about 67% or above about 130%
GRK2 inh = human GRK2 inhibition via aptamer displacement; P25098; bead flow cytometry, FAM-aptamer displacement from GRK2; inhibition of aptamer binding, % at 10 µM; hit rate 0.59% among 330,000; AID 488847;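 active = inhibition of aptamer binding above 40%, roughly 3 SD of noise, on plates passing a quality check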;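 note: median bead fluorescence of bound FAM aptamer so fluorescent compounds give negative values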
MEKK3 PB1 HTS = modulators (inhibitors or enhancers) of MEK5 binding to human MEKK3 PB1 domain; Q99759; bead-based flow cytometry, Alexa488-MEK5 binding to MEKK3; actives lie on both sides; 0 = blocked by unlabeled MEK5, 100 = vehicle; binding response (% of control), % at 10 µM; hit rate 1.4% among 290,000;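 active = binding response more than 3 SD above or below the average of its plate-row segment, actives on both sides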;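 note: Alexa488 bead fluorescence after subtracting the streptavidin-only scavenger bead signal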
Target sequence (Q99759 whole entry, looked up, the tested form may be a part): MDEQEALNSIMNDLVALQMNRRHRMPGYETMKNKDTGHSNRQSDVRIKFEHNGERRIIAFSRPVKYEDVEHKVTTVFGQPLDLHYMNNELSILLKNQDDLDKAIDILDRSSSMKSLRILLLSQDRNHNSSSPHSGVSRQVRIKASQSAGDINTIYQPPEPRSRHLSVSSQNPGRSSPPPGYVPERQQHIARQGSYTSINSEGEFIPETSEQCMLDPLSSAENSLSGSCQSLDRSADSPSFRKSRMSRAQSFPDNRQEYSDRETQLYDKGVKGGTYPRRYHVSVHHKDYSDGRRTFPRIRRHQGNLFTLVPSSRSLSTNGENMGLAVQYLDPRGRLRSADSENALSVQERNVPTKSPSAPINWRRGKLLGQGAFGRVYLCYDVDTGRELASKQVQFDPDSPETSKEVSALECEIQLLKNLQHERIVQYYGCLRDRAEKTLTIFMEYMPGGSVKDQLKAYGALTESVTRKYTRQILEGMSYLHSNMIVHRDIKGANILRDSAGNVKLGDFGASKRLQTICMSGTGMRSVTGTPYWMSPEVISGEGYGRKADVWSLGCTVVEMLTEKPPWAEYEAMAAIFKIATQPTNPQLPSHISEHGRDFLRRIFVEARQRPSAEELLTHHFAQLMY
GRK2 CP1 = human GRK2 inhibition confirmation, cherry pick 1 | shares compounds with GRK2 inh | bead-bound GRK2, FAM-aptamer displacement, flow cytometry | aptamer displacement, % at 10 µM | hit rate 4% among 2,000;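 active = aptamer displacement above 40%, near three times the noise of non-fluorescent compounds, on plates passing quality checks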;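 note: negative values mostly reflect intrinsic compound fluorescence rather than true enhancement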
Aptamer quench SP = counter-screen for GRK2 aptamer inhibitors: fluorescent aptamer quenchers; shares compounds with GRK2 inh; Carboxyfluorescein RNA aptamer on beads, flow cytometry quenching; stronger effect = lower value; fluorescence response (% of DMSO), % at 10 µM; 2,000 tested, under 10 active;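 active = compounds that quench the bead-bound fluorescent RNA probe, cutting fluorescence to under half of the solvent control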;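 note: counterscreen run without GRK2 so only probe quenching by compound is measured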
GRK2 CP2 = human GRK2 inhibition confirmation, cherry pick 2; shares compounds with GRK2 inh; bead-bound GRK2, FAM-aptamer displacement, flow cytometry; 360 tested, under 10 active; inhibition of aptamer binding, % at 10 µM;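 active = inhibition of aptamer binding above 40%, about triple the noise seen with nonglowing compounds, on plates passing quality control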;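 note: negative values mostly come from compounds that fluoresce themselves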
FAM quench SP = quenches fluorescent RNA aptamer, GRK2 hit artifact. fluorescence response vs DMSO, % at 10 µM. shares compounds with GRK2 inh. AID 588494. carboxyfluorescein RNA aptamer beads, flow cytometry quenching; stronger effect = lower value. 360 tested, under 10 active;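 active = response vs DMSO under 50%, meaning signal dropped by over half, treated as fluorescence quencher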;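 note: labelled aptamer on streptavidin beads without GRK2 as a quench counter-screen; 100% = bead fluorescence of DMSO wells and lower means quenching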
* hit, by the source's call; . = no result shown.

SMILES | MEKK2mut PB1 HTS | MEKK2wt PB1 HTS | GRK2 inh | MEKK3 PB1 HTS | GRK2 CP1 | Aptamer quench SP | others
O=C(N/N=C1\C2CN3CCN(C2)CC1(c1ccccc1)C3)Nc1ccccc1 | 1 | 107 | 1 | 111 | . | .
Cc1ccc2c(c1)N(C(C)C(=O)NCc1cccs1)C(=O)CO2 (stereo not drawn) | 7 | 107 | 0 | 104 | . | .
COc1ccc(C2CC(c3cccs3)=NN2C(=O)c2ccc(Br)o2)cc1 (stereo not drawn) | 3 | 97 | 86* | 106 | . | . | GRK2 CP2=15;FAM quench SP=108
CCN(CC(=O)Nc1ccc(NC(C)=O)cc1)C(=O)C1CC(=O)N(CCc2ccc(OC)c(OC)c2)C1 (stereo not drawn) | . | . | 92* | . | -63 | 98
O=C(c1ccc(-n2c(SCc3cccc(F)c3)nc3ccccc3c2=O)cc1)N1CCOCC1 | 0 | 96 | 1 | 116 | . | .
COc1ccc(C(CC(=O)N2CCCCC2)c2c(OC)cc(OC)c3ccc(=O)oc23)cc1 (stereo not drawn) | 0 | 89 | . | 101 | . | .
Cc1cc(C)cc(C(=O)Nc2cccnc2)c1 | 1 | 105 | 82* | 103 | -2 | 99
O=C(Nc1cccc(-c2nc3ncccc3o2)c1)c1sc2cc(Cl)ccc2c1Cl | 3 | 96 | 75* | 96 | -1 | 105
CCN=C1S/C(=C\c2ccc(-c3cccc(C(=O)O)c3)o2)C(=O)N1CC | -6 | 97 | 34 | 103 | 5 | 83
CC(=O)c1ccc(OCCCC(=O)Nc2cccc(S(=O)(=O)N3CCCCC3)c2)cc1 | . | . | 0 | . | -1 | 98
O=C1C=C(O)CC(c2ccco2)C1 (stereo not drawn) | -8 | 86 | 91* | 82 | 6 | 102
Cc1noc(C)c1COc1cccc(C(=O)NCc2ccccc2Cl)c1 | 5 | 110 | 1 | 104 | 2 | 94
CC1(C)SC(=S)N(NC(=O)Nc2ccccc2)C1N(O)C(=O)Nc1ccccc1 (stereo not drawn) | 1 | 96 | 0 | 103 | . | .
Cc1ccc(CN(C)C(=O)CCc2c[nH]c3ccccc23)o1 | 1 | 97 | 1 | 104 | . | .
COc1ccc(CNC(=O)C2CCCN(S(=O)(=O)c3c(C)noc3/C=C/N(C)C)C2)cc1 (stereo not drawn) | 1 | 99 | 5 | 101 | 3 | 99
COc1cccc(NC(=O)C(OC(=O)c2ccccc2NS(=O)(=O)c2cccs2)c2ccccc2)c1 (stereo not drawn) | -1 | 100 | 100* | 103 | -1 | 100
CC1CC(C)CN(S(=O)(=O)CCNC(=O)c2ccccc2)C1 (stereo not drawn) | . | . | 1 | . | . | .
COc1ccc(Cc2nc3ccc(C(=O)NCc4cc(C)no4)cc3o2)cc1OC | 4 | 103 | 0 | 100 | . | .
COc1ccc(CNC(=O)COC(=O)c2ccc3c(c2)OCCO3)cc1 | 3 | 103 | 58* | 101 | -4 | 104
COc1ccc(CN(C)C(=O)c2ccc(NC(=O)CC3SC(N4CCCC4)=NC3=O)cc2)c(OC)c1OC (stereo not drawn) | . | . | 0 | . | . | .
Fc1ccc(-c2cn(-c3ccccc3)c3[n+]2CCS3)cc1 | 6 | 107 | 43* | 100 | 0 | 96
Cc1cc(NC(=O)c2ccccc2C)n(-c2cccc(F)c2)n1 | 8 | 109 | 100* | 107 | 1 | 103
COc1ccc2[nH]c(=O)c(CN(CC3CCCO3)C(=O)Nc3ccc(F)cc3)cc2c1 (stereo not drawn) | 2 | 105 | . | 108 | . | .
N#CCCN=C(NS(=O)(=O)c1ccccc1)c1ccccc1 | 10 | 105 | 1 | 105 | . | .
CCCn1c(N)c(C(=O)CN(C)CC(=O)Nc2cccc(F)c2)c(=O)[nH]c1=O | . | . | 0 | . | . | .
SMILES | MEKK2mut PB1 HTS | MEKK2wt PB1 HTS | GRK2 inh | MEKK3 PB1 HTS | GRK2 CP1 | Aptamer quench SP | others
CCc1ccccc1NC(=O)CSc1nnc([C@H](CCSC)NC(=O)OC(C)(C)C)o1 | 22 | 101 | 2 | 102 | . | .
COC(=O)c1[nH]c(C)c(/C(O)=C2\C(=O)C(=O)N(CCN3CCOCC3)C2c2cccs2)c1C (stereo not drawn) | 2 | 102 | 1 | 109 | . | .
COCCNCCCOc1ccc(C(C)(C)c2ccccc2)cc1 | 0 | 116 | 100* | 107 | . | . | GRK2 CP2=-1;FAM quench SP=101
O=c1c(-c2ccccc2)c(O)cc(-c2ccncc2)n1-c1ccc(Cl)cc1 | -3 | 97 | 0 | 100 | . | .
O=C(COC(=O)c1ccc(OC(F)(F)F)cc1)Nc1ncccn1 | . | . | 41* | . | 3 | 94
COc1cccc(N2CCN(S(=O)(=O)c3c(C)[nH]c(C)c3C(=O)N3CCCCC3)CC2)c1 | -4 | 99 | 2 | 98 | . | .
COc1ccc(S(=O)(=O)N2CCOC2CNC(=O)C(=O)NCc2ccc3c(c2)OCO3)cc1OC (stereo not drawn) | -9 | 91 | 0 | 89 | . | .
Cc1ccnc(NC(=O)COC(=O)c2ccc(F)cc2F)n1 | -14 | 89 | 24 | 94 | 6 | 95
CN=c1scc(C)n1/N=C/c1ccc2c(c1)OCO2 | 10 | 105 | 91* | 106 | -1 | 101
COc1ccc(C2Nc3cccc4cccc(c34)N2)cc1Br | 4 | 103 | 68* | 107 | -7 | 100
COc1ccc(NC2=C3CCCC=C3N(c3ccc(OC)cc3)C2=O)cc1 | -9 | 95 | 0 | 100 | . | .
CC(C)=C1C2CCC1C1C(=O)N(c3ccc4c(c3)OCO4)C(=O)C21 (stereo not drawn) | -3 | 96 | 48* | 96 | . | . | GRK2 CP2=-42;FAM quench SP=101
O=C(NNC(=S)NC(=O)c1cccnc1)c1ccc(F)cc1 | -8 | 90 | 2 | 95 | . | .
COc1cc(/C=C2\SC(=N)N(c3ccc(F)cc3)C2=O)ccc1O | 1 | 102 | 1 | 100 | . | .
O=C(NCc1ccccc1)C(c1ccncc1)N(C(=O)c1csnn1)c1ccccc1F (stereo not drawn) | 7 | 105 | 95* | 98 | 0 | 99
Cc1ccc(CNC(=O)CN2C(=O)NC(C)(c3cccc(Br)c3)C2=O)cc1 (stereo not drawn) | 7 | 104 | 56* | 108 | 1 | 97
